Reference: PubChem BioAssay (NCI)
Compounds without any hit were thinned out: in the full panel of roughly 83,000, 20% have a hit.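 Percent growth is the endpoint: 0 to 100 indicates growth inhibition (40 means 60% inhibition), 0 means no net growth, and negative values indicate cell death.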 Unmarked numbers belong to inactive results. Calls of active or inactive are those of the source. Rule for the calls: active = growth percent below 10; inactive = the rest.

Columns and labels:
Experiment in all cases: NCI-60 one-dose screen, 48 h (100 = growth as untreated, 0 = no growth, -100 = all killed)
Details in all cases: 10 µM unless noted
[1] = system: NCI-H23 lung
[2] = system: NCI-H226 lung
[3] = system: NCI-H322M lung
[4] = system: HOP-62 NSCLC
[5] = system: NCI-H460 lung
[6] = system: HOP-92 NSCLC
[7] = system: NCI-H522 lung
[8] = system: A549/ATCC NSCLC
[9] = system: 786-0 renal
[10] = system: COLO 205 colon
[11] = system: DU-145 prostate
[12] = system: K-562 leukemia
[13] = system: MALME-3M melanoma
[14] = system: MDA-MB-231 breast
[15] = system: RXF 393 renal
[16] = system: SF-268 CNS
[17] = system: SF-295 CNS
[18] = system: SF-539 CNS
[19] = system: UACC-257 melanoma
[20] = system: M14 melanoma

Structure (SMILES) | growth [1] | growth [2] | growth [3] | growth [4] | growth [5] | growth [6] | growth [7] | growth [8] | growth [9] | growth [10] | growth [11] | growth [12] | growth [13] | growth [14] | growth [15] | growth [16] | growth [17] | growth [18] | growth [19] | growth [20]
O=C1CCC/C=C\C[C@H]2C=C(Cl)C(=O)/C2=C/C[C@H](CCCCC(F)(F)F)OC(=O)CCC/C=C\C[C@H]2C=C(Cl)C(=O)/C2=C/C[C@H](CCCCC(F)(F)F)O1 | -35.2% [7.5 µM] (active) | -19.3% [7.5 µM] (active) | -36.9% [7.5 µM] (active) | -29.9% [7.5 µM] (active) | -33.2% [7.5 µM] (active) | -58.4% [7.5 µM] (active) | -62.2% [7.5 µM] (active) | -44.5% [7.5 µM] (active) | -55% [7.5 µM] (active) | -57.2% [7.5 µM] (active) | 0.342% [7.5 µM] (active) | 1.45% [7.5 µM] (active) | -18.2% [7.5 µM] (active) | -22.9% [7.5 µM] (active) | -92% [7.5 µM] (active) | 6.24% [7.5 µM] (active) | -37.6% [7.5 µM] (active) | -12.5% [7.5 µM] (active) | -55.3% [7.5 µM] (active) | -62.1% [7.5 µM] (active)
Cn1cc(-c2csc(-c3cn(CCN)c4ccc(F)cc34)n2)c2cccnc21 | 72.4% | 80.2% | 73% | 64.7% | 23.4% | 48.5% | 81.2% | 42% | 79.4% | 67.1% | 68.5% | 11.4% | 87.4% | 59.9% | 82.6% | 85.9% | 92.4% | 80.1% | 100% | 81.4%
C=COCCCCCCCCCCCCCCCCCC | 101% | 104% | 137% | 108% | 107% | 75.6% | 97.5% | 79.5% | 102% | 104% | 106% | 119% | 109% | 90.4% | 119% | 101% | 118% | 96.4% | 92.2% | 113%
CC(=O)c1c(C)[nH]c(-c2nc3ccc(N4CCN(C)CC4)cc3[nH]2)c1-c1ccc(OCC2CCOCC2)cc1 | 36.6% | 44.4% | 41.1% | 24.7% | 49.6% | 37% | 37.6% | 33.2% | 35.6% | 3.57% (active) | 63.4% | 22.4% | 20.7% | 37.4% | 31.1% | 54.3% | 43.3% | 40.2% | 30.8% | 34.5%
O=C(N/N=C/c1ccccc1SSc1ccccc1/C=N/NC(=O)c1ccccc1)c1ccccc1 | 33.5% | 44.8% | 46.5% | 20.2% | 10% (active) | 59.6% | 54% | 49.6% | 23.6% | 6.05% (active) | 35.3% | 18.3% | 48.9% | 44.7% | 34.2% | 32% | 38.2% | 26.9% | 45.1% | 12.9%
CCOC(=O)C1OC1(c1ccccc1)c1ccccc1 (stereo not given) | 111% | 106% | 120% | 118% | 109% | 107% | 107% | 84.3% | 117% | 119% | 108% | 109% | 110% | 98.9% | 113% | 94.2% | 113% | 106% | 95.7% | 107%
CC1(C)C(=O)/C(=C\c2ccco2)C[C@]2(C)[C@H]3CC[C@@H]4[C@@H](C(=O)/C=C/c5ccco5)CC[C@@]4(C)[C@]3(C)CC[C@@H]12 | 92.8% | 103% | 105% | 83.2% | 98.7% | 17.6% | 92.4% | 96.9% | 119% | -80.2% (active) | 75.2% | 85.6% | 1.28% (active) | 56% | 101% | 78.7% | 100% | 97.5% | 16.8% | 23.9%
C#CCn1c2c(c3ccccc31)C[C@]1(C)[C@H]3CC[C@@H]4[C@@H]5C(=CCC[C@H]5C(=C)C)CC[C@@]4(C)[C@]3(C)CC[C@H]1C2(C)C | 106% | 102% | 103% | 97.1% | 99.8% | 124% | 96.5% | 102% | 106% | 104% | 108% | 91.9% | 110% | 101% | 128% | 97.8% | 107% | 97.1% | 108% | 100%
Cc1ccccc1-c1nc(C(Cl)Cl)nc2cc(-c3ccccc3)nn12 | 50.4% | 75.3% | 86.3% | 54.9% | 81.5% | 45.8% | 82.8% | 25.1% | 93.7% | 41.7% | 57.8% | 52.2% | 86.2% | 44.9% | 3.45% (active) | 88.1% | 81.6% | 76.3% | 107% | 94%
COc1ccc(NC(=O)c2ccoc2COc2ccccc2)cc1 | 95.7% | 98.8% | 101% | 100% | 106% | 88.8% | 90.2% | 102% | 96.9% | 110% | 106% | 55% | 99.7% | 95.7% | 93.9% | 97.5% | 98.3% | 96% | 99.7% | 92.1%
COc1ccc(C2C(C#N)=C(N)Oc3c2sc2c(F)cccc32)cc1 (stereo not given) | 34.6% | 76% | 50% | 22.9% | 11.6% | 41.7% | 6.47% (active) | 36.7% | 29.4% | 5.98% (active) | 17.3% | 9.11% (active) | 65.4% | 41% | -8.26% (active) | 42.6% | 20.2% | 1.03% (active) | 64.9% | -15.6% (active)
CC(C)(C)c1cc(-n2c(-c3ccc(Cl)cc3)nc3cc(C(=O)Nc4ccc(Cl)cc4)ccc32)n[nH]1 | 32.8% | 73.9% | 82% | 83.6% | 39.6% | 38.1% | 56.9% | 51.1% | 67.4% | 51.8% | 79.8% | 41.2% | 75.4% | 79.8% | 65.7% | 69.7% | -2.36% (active) | 82.9% | 81.1% | 62.7%
Nc1ccccc1NC(=O)c1ccc(CN2CCC/C(=C\c3ccccn3)C2=O)cc1 | 29.3% | 52.8% | 39.8% | 41.8% | 17.9% | 46% | 21.1% | 26.2% | 44.5% | 1.53% (active) | 45.9% | 9.55% (active) | 20.9% | 45.3% | 2.96% (active) | 25% | -2.97% (active) | 27.4% | 26.3% | 12.3%
N#CC1=C(N)Oc2c(c(N)nn2-c2ccccc2)C1c1ccc(Cl)cc1Cl (stereo not given) | 103% | 102% | 104% | 92.8% | 106% | 86.9% | 90.5% | 108% | 102% | 120% | 105% | 89.6% | 104% | 97.4% | 109% | 92% | 106% | 94.3% | 104% | 96.7%
